Each structure is given as a SMILES string. This is part of a sample that, as a whole, favours compounds with a hit. Of some 83,000 tested, about 20% had one in any assay.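 Values shown are percent growth following 48 h exposure of cells in 96-well plates to a single concentration of compound; below 10 was considered active.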 Active and inactive are the calls of the source.

The test has as its system HCC-2998 colon. The experiment in a line: NCI-60 one-dose screen, 48 h (100 = growth as untreated, 0 = no growth, -100 = all killed). The settings on record: 10 µM unless noted.
As for `CCN(CC)c1ccc(C(=O)c2ccccc2)cc1`, the growth was 107% (inactive).

On to `NC1=NN=C(N)C1=Cc1cc2ccccc2n2nnnc12`, for which the growth is 108% (inactive). As for `Fc1ccc(-c2cn3c(nc4ccccc43)c(-c3ccccc3)n2)cc1`, the figure is 98.9% (inactive). For `CCNc1nc2ccc(Nc3ccnc4cc(Cl)ccc34)cc2[nH]1`, the growth is 84.1% (inactive). As to `O=S(=O)(NCCNc1nccc(-c2c(-c3cccc(O)c3)nc3occn23)n1)c1cccc(F)c1`, the growth was 129% (inactive). As for `COC(=O)/C=C1\S/C(=N\NC(=O)c2cc3ccc2/C=C\c2ccc(cc2)/C=C\3)N(c2ccccc2)C1=O`, the figure is 3.64% (active); as for `CCOC(=O)c1cc(C(=O)c2ccc(OC)c(OC)c2)n2c1ccc1ccccc12`, 109% (inactive). As for `CCOC(=O)c1cc(C#N)n2ccc3ccccc3c12`, the figure is 106% (inactive); as for `O=C1/C=C/[C@@H](O)[C@@H]2C[C@@H](O)C[C@H]2/C=C/CCC[C@H](CCc2ccc3ncccc3c2)O1`, 12.9% (inactive); as for `N#CC1=C(N)Oc2c(ccc3ccccc23)C1c1ccccc1Cl` (stereo unspecified), 17.7% (inactive).

Turning to `O=C(O)c1ccc(NCc2cn(-c3ccc(C(F)(F)F)cc3)nc2-c2ccc(C(=O)O)cc2)cc1`, the growth was 107% (inactive). As for `COc1cccc(C(=O)NNc2nc(Cl)nc(N3CCN(C(c4ccccc4)c4ccccc4)CC3)n2)c1`, the figure is 64% (inactive). With `N#C/C(=C\c1ccc(Cl)cc1)n1nnc2cc(F)c(F)cc21`, the growth is 16.8% (inactive). In the case of `COc1ccc(C(=O)C2C(C#N)C(C#N)C3c4ccccc4C=CN23)cc1` (stereo unspecified), the growth was 101% (inactive). As to `COc1cc(/C=N/NC(=O)c2cnn3c2NC(c2ccccc2)C3)ccc1Oc1ccccc1` (stereo unspecified), the growth is 57.3% (inactive). Take `C[C@H](c1nc2ccc(N)cc2[nH]1)[C@H]1CC[C@H]2[C@@H]3CCC4=CC(=O)CC[C@]4(C)[C@H]3CC[C@]12C`: the growth was 93.5% (inactive).

Take `COc1cc(C2C3=C(COC3=O)N(CCO)c3cc4c(cc32)CCC4)cc(OC)c1OC` (stereo unspecified): the growth was -32.4% (active). On to `Cc1ccc(NC(C(=O)c2ccccc2)c2ccccc2)cc1` (stereo unspecified), for which the growth is 55.1% (inactive). Consider `OCc1cnccc1NCCCOc1ccccc1`, for which the growth is 97.1% (inactive).

Take `Cn1cc(CC2CC(=O)N(c3ccccc3)C2=O)sc1=NC(=O)c1ccccc1` (stereo unspecified): the growth is 100% (inactive). Turning to `OCc1cnc2ccccc2c1NC1CCCCCC1`, the growth was 111% (inactive). Consider `Cc1cccc(NC(=O)Nc2ccc(-n3cnc4cc(-c5ccc(O)cc5)ccc43)cc2)c1`, for which the growth was 63.6% (inactive). For `COc1ccc(/C=N/NC(=O)c2cnn3c2NC(c2ccccc2)C3)cc1OC` (stereo unspecified), the growth is 67% (inactive). As for `Cc1c(C)c([N+](=O)[O-])c(C)c([N+](=O)[O-])c1C`, the figure is 112% (inactive). Turning to `COc1c(Cl)c2c(c(OC)c1OC)-c1ccc(SC)c(=O)cc1[C@@H](NC(=O)OCC(F)(F)F)CC2`, the growth was 21.6% (inactive). As to `O=C(/C=C/c1ccc(Cl)cc1)c1ccc(NC(=O)N2CCN(c3cc4c(cc3F)c(=O)c(C(=O)O)cn4C3CC3)CC2)cc1`, the growth was 102% (inactive). For the compound `CCOc1ccc(/C=N/Nc2cc(C)nc3ccc(Br)cc23)cc1`, the growth is 100% (inactive). On to `CNC(=O)c1cncc(Cn2nc(C)c(NC(=O)c3ccc(COc4ccc(C(F)(F)F)cc4C)cc3)c2C)c1`, for which the growth is 77.8% (inactive). With `COc1ccc(C(=O)c2nc3ccccc3n2CC(=O)c2ccc(F)cc2)cc1`, the growth was 65.3% (inactive). As to `CN1CCN(c2ccc(NC3=C(Cl)C(=O)c4ncccc4C3=O)cc2C(F)(F)F)CC1`, the growth was 105% (inactive). In the case of `COc1ccccc1NS(=O)(=O)c1cccc(C(=O)Nc2ccc(Br)cc2)c1`, the growth was 57.5% (inactive). As for `CCNC(=O)Oc1ccc(/C(=C(\C)c2ccccc2)c2ccc(OCCN(CC)CC)cc2)cc1`, the growth is 91.5% (inactive). As for `COc1ccc2c(c1)oc1c(C)c3c(c(C)c12)C(=O)N(N)C3=O`, the growth is 64.6% (inactive). On to `C[C@H]1[C@H]2[C@H]3CC[C@@H]4[C@@]5(C)CC[C@H](O)C(C)(C)[C@@H]5CC[C@@]4(C)[C@]3(C)CC[C@]23CO[C@]1(C)[C@@H](C(=O)/C=C\c1ccco1)C3`, for which the growth is 104% (inactive). As for `COc1ccc(C/C(C)=C(/c2ccc(OCCCN(C)C)cc2)c2ccc(OC(C)=O)cc2)cc1`, the figure is 70.3% (inactive); as for `CC1(C)CC[C@]23CC[C@]4(C)[C@H](CC[C@@H]5[C@@]6(C)CCCNC(C)(C)[C@@H]6CC[C@]54C)[C@H]2[C@H]1OC3`, -55.5% (active).

The values are drawn from PubChem BioAssay (NCI).
